Results on ten compounds are retold here after PMC5540273 (PLoS ONE, 2017).

Each structure is given as a SMILES string.

Among the test systems are DAPK2; DAPK3; DDR1; DDR2; DMPK; DYRK1A; DYRK1B; DYRK2; EGFR; EIF2AK1; EPHA1; EPHA2; EPHA3.
Common to all, as to conditions: concentration: 1 μM, replicates: in singlicate; n = 1
For another assay, the system named is T1, DCAMKL1.
T1 construct: gene DCLK1

A further assay relates to T2, DCAMKL2.
T2 construct: gene DCLK2

Another assay concerns T3, DCAMKL3.
T3 construct: gene DCLK3

The next assay deals with T4, DLK.
T4 construct: gene MAP3K12

Another assay relates to T5, DMPK2.
T5 construct: gene CDC42BPG

Another assay relates to T6, DRAK1.
T6 construct: gene STK17A

The subject of the next assay is T7, DRAK2.
T7 construct: gene STK17B
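Note: KINOMEscan kinase panel screen.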

For `Cc1cc(NCC(c2ccccc2)c2ccccc2)nc(NCc2ccc(C(F)(F)F)cc2)n1` [GW497681], the “%Inh” value with DAPK2 was found to be 0%; with DAPK3, 0%; in the assay on DCAMKL1, 0%; in the assay with DCAMKL2, 11%; with DCAMKL3, 0%; in the assay with DDR1 it was 0%. Besides, the “%Inh” value is given as 20% with DDR2; 39% in the assay with DLK; 1% with DMPK2; 0% in the assay with DMPK; 0% with DRAK1; 0% in the assay on DRAK2. Besides, the “%Inh” value with DYRK1A was 0%; in the assay with DYRK1B, 0%; in the assay with DYRK2 it was 3%; in the assay with EGFR it was 10%; in the assay with EIF2AK1, 0%; in the assay with EPHA1, 0%. Also, the “%Inh” value was 3% in the assay with EPHA2 and 0% in the assay with EPHA3.

Take `Cc1ccc(-c2cc(-c3c[nH]nc3-c3ccccn3)ccn2)cc1` [GW684088]: the “%Inh” value with DAPK2 worked out at 9%; with DAPK3 it was 25%; with DCAMKL1, 21%; in the assay with DCAMKL2, 24%; in the assay with DCAMKL3 it was 0%; with DDR1, 13%. Moreover, the “%Inh” value was found to be 47% with DDR2; 45% with DLK; 5% in the assay with DMPK2; 0% in the assay on DMPK; 12% with DRAK1; 0% in the assay with DRAK2. Moreover, the “%Inh” value was 11% in the assay on DYRK1A; 6% in the assay on DYRK1B; 0% with DYRK2; 6% in the assay with EGFR; 0% in the assay on EIF2AK1; 0% in the assay on EPHA1. For the same compound, the “%Inh” value is given as 0% with EPHA2 and 49% in the assay on EPHA3.

On to `CC(C)(C)c1ccc(C(=O)Nc2cn3cc(Cl)ccc3n2)cc1`, for which the “%Inh” value with DAPK2 turned out to be 0%; with DAPK3 it was 3%; in the assay with DCAMKL1, 15%; with DCAMKL2, 0%; in the assay on DCAMKL3, 18%; with DDR1, 0%. For the same compound, the “%Inh” value in the assay on DDR2 is reported as 20%; with DLK, 0%; in the assay with DMPK2 it was 0%; in the assay with DMPK, 0%; in the assay with DRAK1, 5%; in the assay on DRAK2, 20%. Also, the “%Inh” value with DYRK1A amounted to 47%; with DYRK1B, 65%; in the assay on DYRK2, 0%; with EGFR, 0%; in the assay on EIF2AK1, 0%; in the assay on EPHA1 it was 0%. In addition, the “%Inh” value in the assay on EPHA2 is listed as 0%; in the assay on EPHA3, 65%.

In the case of `Cc1ccccc1-n1cnc2c(N)ncnc21` [SKF-97510], the “%Inh” value turned out to be 10% in the assay on DAPK2; 12% with DAPK3; 0% in the assay with DCAMKL1; 0% in the assay with DCAMKL2; 0% in the assay with DCAMKL3; 11% with DDR1. Besides, the “%Inh” value was determined as 0% in the assay on DDR2; 0% in the assay with DLK; 0% with DMPK2; 0% in the assay with DMPK; 0% with DRAK1; 47% with DRAK2. Further, the “%Inh” value in the assay with DYRK1A, with DYRK1B, in the assay on DYRK2, in the assay with EGFR, in the assay on EIF2AK1 and in the assay with EPHA1 was 0% throughout. For the same compound, the “%Inh” value in the assay on EPHA2 and with EPHA3 was 0% in each case.

Regarding `COc1ccccc1CNC(=O)c1cc(C(=O)c2ccccc2C)c[nH]1` [GSK364507], the “%Inh” value in the assay with DAPK2 is given as 0%; with DAPK3 it was 17%; in the assay with DCAMKL1 it was 16%; in the assay on DCAMKL2 it was 16%; in the assay on DCAMKL3 it was 4%; in the assay on DDR1, 11%. Besides, the “%Inh” value came out at 0% with DDR2; 15% in the assay with DLK; 5% in the assay with DMPK2; 0% with DMPK; 1% with DRAK1; 12% in the assay on DRAK2. Besides, the “%Inh” value in the assay with DYRK1A is on record as 17%; in the assay with DYRK1B, 19%; in the assay with DYRK2, 0%; in the assay on EGFR, 36%; in the assay with EIF2AK1, 0%; with EPHA1, 25%. The results for the “%Inh” value with EPHA2 and in the assay on EPHA3 were 13% and 0%, respectively.

In the case of `CCCc1ccc(S(=O)(=O)NC2CCN(c3ccnc(Nc4ccc(F)cc4)n3)C2)cc1` (centres unmarked) [GSK1379715], the “%Inh” value with DAPK2 is 0%; in the assay with DAPK3 it was 7%; in the assay with DCAMKL1, 10%; in the assay on DCAMKL2, 0%; in the assay with DCAMKL3 it was 0%; with DDR1, 0%. Moreover, the “%Inh” value with DDR2 is reported as 7%; in the assay on DLK it was 0%; in the assay with DMPK2 it was 0%; in the assay with DMPK, 0%; in the assay on DRAK1 it was 0%; with DRAK2, 0%. The “%Inh” value in the assay with DYRK1A amounted to 23%; with DYRK1B, 0%; with DYRK2 it was 0%; with EGFR it was 0%; with EIF2AK1, 12%; in the assay with EPHA1 it was 8%. Besides, the “%Inh” value amounted to 12% in the assay on EPHA2 and 0% in the assay on EPHA3.

As for `CN(C)CCN(C)C(=O)c1cc(-c2ccncc2)c(-c2ccc(Cl)c(O)c2)o1.Cl.Cl` [SB-710397], the “%Inh” value was determined as 0% in the assay with DAPK2; 33% with DAPK3; 56% in the assay with DCAMKL1; 9% in the assay with DCAMKL2; 0% in the assay on DCAMKL3; 34% in the assay on DDR1. The “%Inh” value with DDR2 stood at 38%; in the assay with DLK, 34%; with DMPK2 it was 47%; in the assay on DMPK it was 0%; in the assay on DRAK1, 23%; in the assay on DRAK2, 0%. Besides, the “%Inh” value in the assay with DYRK1A worked out at 9%; with DYRK1B it was 0%; with DYRK2 it was 0%; with EGFR, 30%; in the assay on EIF2AK1 it was 0%; in the assay on EPHA1 it was 45%. Also, the “%Inh” value with EPHA2 was found to be 5%; in the assay with EPHA3 it was 0%.

Regarding `COc1cc(Nc2nccc(N3CCC(NC(=O)Nc4cc(C)ccc4C)C3)n2)cc(OC)c1OC` (centres unmarked) [GSK1379762], the “%Inh” value is 0% in the assay with DAPK2; 7% in the assay with DAPK3; 0% in the assay with DCAMKL1; 12% in the assay on DCAMKL2; 0% in the assay with DCAMKL3; 43% in the assay on DDR1. For the same compound, the “%Inh” value in the assay on DDR2 amounted to 10%; in the assay with DLK it was 30%; with DMPK2 it was 22%; in the assay on DMPK, 0%; with DRAK1, 0%; in the assay with DRAK2, 0%. The “%Inh” value was 25% in the assay on DYRK1A; 16% with DYRK1B; 19% in the assay on DYRK2; 63% in the assay with EGFR; 0% in the assay on EIF2AK1; 22% in the assay on EPHA1. Moreover, the “%Inh” value in the assay on EPHA2 was 8%; in the assay with EPHA3 it was 0%.

As for `Cc1c(O)cccc1Nc1ccnc2ccc(C(F)(F)F)cc12.Cl` [GW466413], the “%Inh” value in the assay on DAPK2 is 0%; with DAPK3 it was 0%; in the assay on DCAMKL1, 0%; in the assay with DCAMKL2, 0%; in the assay on DCAMKL3, 0%; with DDR1 it was 16%. The “%Inh” value worked out at 24% with DDR2; 43% in the assay on DLK; 0% in the assay on DMPK2; 0% in the assay on DMPK; 14% in the assay on DRAK1; 0% with DRAK2. Also, the “%Inh” value in the assay on DYRK1A is listed as 29%; in the assay on DYRK1B it was 0%; in the assay with DYRK2, 0%; with EGFR, 28%; in the assay with EIF2AK1 it was 0%; with EPHA1 it was 77%. Besides, the “%Inh” value in the assay with EPHA2 is reported as 11%; in the assay on EPHA3, 3%.

Consider `Fc1cccc(COc2nnc(-c3ccc4c(c3)CCO4)o2)c1`, for which the “%Inh” value with DAPK2 is recorded as 0%; with DAPK3 it was 0%; with DCAMKL1 it was 9%; in the assay on DCAMKL2, 0%; with DCAMKL3, 0%; in the assay on DDR1 it was 0%. Besides, the “%Inh” value is on record as 12% in the assay with DDR2; 0% with DLK; 0% with DMPK2; 0% in the assay on DMPK; 6% in the assay with DRAK1; 33% in the assay with DRAK2. Moreover, the “%Inh” value amounted to 44% in the assay with DYRK1A; 65% with DYRK1B; 3% in the assay with DYRK2; 6% in the assay with EGFR; 0% in the assay with EIF2AK1; 0% in the assay on EPHA1. In addition, the “%Inh” value in the assay on EPHA2 and in the assay on EPHA3 was 0% each time.
